Shown are actives, neighbours in structure and some others; about 2.6% of the full set was active somewhere.
TCR CD3 inh: inhibitors of human TCR-CD3 interaction; TAMRA-labeled TCR probe fluorescence, biochemical; AID 651800; inhibition, % at 9.4 µM; 360,000 compounds, 0.37% hits; in the data active means inhibition above about 19%;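 further: recombinant mutant TCR 2C K166C tagged with TAMRA read by polarization; 0% = receptor in buffer alone and 100% = receptor with positive control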
Fam108B counter: counter-screen for RBBP9 inhibitors: inhibitors of mouse Fam108B | recombinant Fam108B, FP-Rh probe fluorescence polarization | inhibition, % at 9.51 µM | 300,000 compounds, 0.33% hits;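 active means inhibition above the screen mean inhibition plus 3 SD, computed separately per campaign, cut at about 18% in these data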;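 further: inhibitors lower polarization as less probe binds the enzyme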
PRMT1 inh: inhibitors of human PRMT1. recombinant PRMT1, activity-based probe fluorescence polarization. 370,000 compounds, 1.3% hits. AID 652257. inhibition, % at 2.79 µM. Q99873;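 active means inhibition above about 21% made by adding two undisclosed values, limit read from the data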
PME-1 inh: blocks human protein phosphatase methylesterase 1. inhibition, % at 5.9 µM. Q9Y570. 320,000 compounds, 0.53% hits. AID 2130. recombinant PME-1, FP-Rh probe fluorescence polarization;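 active means inhibition above the campaign mean of all compounds plus 3 SD, cut at about 26% in these data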;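 further: competitive labeling of PME-1 active site by serine hydrolase directed probe; 0% = PME-1 with DMSO and 100% = wells lacking PME-1 enzyme; inhibitors block probe labeling so polarization falls and inhibition rises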
Target sequence (Q9Y570 whole entry, looked up): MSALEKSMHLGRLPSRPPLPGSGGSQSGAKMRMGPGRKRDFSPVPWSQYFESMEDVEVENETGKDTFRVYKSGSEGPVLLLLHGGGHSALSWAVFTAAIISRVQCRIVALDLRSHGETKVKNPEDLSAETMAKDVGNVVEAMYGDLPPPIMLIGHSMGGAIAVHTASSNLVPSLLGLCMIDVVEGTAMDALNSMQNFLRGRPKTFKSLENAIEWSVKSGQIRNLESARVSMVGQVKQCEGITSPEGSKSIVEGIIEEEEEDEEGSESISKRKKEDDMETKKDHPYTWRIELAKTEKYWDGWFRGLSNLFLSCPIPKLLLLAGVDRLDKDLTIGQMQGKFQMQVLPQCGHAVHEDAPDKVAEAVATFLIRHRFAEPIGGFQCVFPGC
PAD4 inh: blocks human protein arginine deiminase 4 | AID 485272 | Q9UM07 | inhibition, % at 6.36 µM | 330,000 compounds, 0.41% hits | recombinant PAD4, RCA probe fluorescence polarization;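 active means percent inhibition above a cutoff equal to the mean of all tested compounds plus 3 SD, cut at about 15% in these data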;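 further: 0% = PAD4 with RCA probe and DMSO and 100% = probe without PAD4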
SIAE inh: blocks human sialic acid acetylesterase | SIAE FP-Rh probe binding, fluorescence polarization | inhibition, % at 9.66 µM | 370,000 compounds, 0.69% hits | AID 1053197;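 active means inhibition above a cutoff: mean of compounds within the control limits plus 3 SD of those, cut at about 17% in these data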;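 further: 0% = plate median of compound wells and 100% = probe without SIAE protein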
Active calls of the source: *; nt = no result shown; + = active, no number.

SMILES	TCR CD3 inh	Fam108B counter	PRMT1 inh	PME-1 inh	PAD4 inh	SIAE inh
CC(=O)Cn1ncc(Br)c(Br)c1=O	-6.3	nt	3.9	nt	nt	2.9
Cc1cc(SCC(=O)c2ccccc2)nc(=O)[nH]1	5.2	-1.0	24.7*	-3.2	0.4	-3.0
CN(C)CCCNC(=O)C[C@H]1C[C@H](C(=O)N2CCCCC2)[C@@]2(C)c3[nH]c4ccc(Cl)cc4c3CCN2C1=O	-3.8	nt	0.2	nt	-0.5	-2.2
Cc1ccc(Cn2nnc3c2-c2cc(F)ccc2S(=O)(=O)N(C(C)(C)C)C3)cc1	nt	nt	-3.6	nt	nt	3.9
COC(=O)c1cc2c(c3c4cc(OC)ccc4n(S(=O)(=O)c4cccc(C)c4)c13)C(=O)N(Cc1ccc(N(C)C)cc1)C2	4.5	nt	-3.5	nt	nt	8.7
CC[n+]1c(/C=C/C=C/N(C(C)=O)c2ccccc2)sc2ccccc21	-42.8	-219.9	35.2*	-270.4	-30.2	-210.6
O=C(O)c1ccc(N/N=C/c2cn(Cc3ccccc3F)c3ccccc23)cc1	1.4	17.0	17.8	28.9*	-4.1	14.7
COc1cc(C(=O)Nc2scc(-c3ccccc3)c2C(=O)O)cc(OC)c1OC	-7.5	1.1	5.0	-4.3	0.6	7.6
Nc1nc(=S)c2ncn(C3OC(CO)C(O)C3O)c2[nH]1 (stereo not given)	17.1	11.7	23.1*	-7.6	-0.4	5.7
COc1ccc(-c2nc3ccccc3c(=O)n2NC(=S)N(C)C)cc1	-2.6	2.8	24.5*	5.5	3.1	1.4
Oc1[nH]c2ccccc2c1C=Nc1ccc2c(c1)OCO2	-0.7	2.4	-2.1	30.9*	3.2	14.3
C#CCNC(=O)C[C@@H]1C(=O)N(CCc2ccc(Cl)cc2)/C2=C/CCCCC[C@@]21C(=O)OCC	nt	nt	-1.2	nt	nt	-3.8
CCN(Cc1cn(Cc2ccccc2)nn1)S(=O)(=O)c1ccccc1Br	nt	nt	2.9	nt	nt	-1.5
O=c1oc2c3c4c(cc2s1)CCCN4CCC3	11.5	6.3	75.3*	3.0	3.2	14.0
CC(CCc1ccccc1)NCC(O)c1ccc(O)c(C(N)=O)c1 (stereo not given)	7.1	-0.2	-7.8	-8.5	0.0	3.8
O=C(CSc1nc2ccccc2n1Cc1ccccc1Cl)N/N=C\c1cccc(Oc2ccccc2)c1	nt	nt	-3.6	nt	nt	-5.8
CC1OC2(C)OC(=N)C1(C#N)C(C#N)(C#N)C2c1ccccc1 (stereo not given)	9.3	14.5	24.8*	15.8	25.1*	1.8
COc1ccc(S(=O)(=O)N2N=C(c3cccc(NS(C)(=O)=O)c3)CC2c2ccco2)cc1 (stereo not given)	-1.3	-4.2	23.5*	12.3	-6.1	-7.6
N#CC1=C(N)Oc2c(ccc3cccnc23)C1c1ccccc1 (stereo not given)	-5.9	5.0	0.8	8.6	-1.8	2.9
CN(C)c1cccc(/C=C2\CC3(OC(=O)c4ccccc4)CCCN2C3)c1 (stereo not given)	nt	nt	2.5	nt	nt	11.8
O=C1Nc2ccccc2C1=Nc1cccc([N+](=O)[O-])c1	10.5	-2.6	-3.1	-0.1	4.6	5.0
COc1cccc2cc3c(nc12)C[C@@H]1CCCC(=O)N2CCC[C@@]12C3	nt	nt	-2.1	nt	nt	2.6
CCCC1CCC2(CCCN2CCOC(=S)Nc2ccccc2Br)CC1 (stereo not given)	nt	nt	12.4	nt	nt	-1.6
Cc1ccc(NC2=CC(=O)C(=O)c3ccccc32)cc1	2.6	11.7	1.3	15.3	39.1*	8.7
Nc1c(C(=O)N2CCOCC2)cnn1Cc1ccccc1	nt	nt	0.5	nt	nt	3.3
SMILES	TCR CD3 inh	Fam108B counter	PRMT1 inh	PME-1 inh	PAD4 inh	SIAE inh
COc1ccc(NC2c3ncccc3C(=O)N2Cc2ccccc2)c(OC)c1 (stereo not given)	-4.5	6.3	0.9	3.1	-4.3	+
O=C(COC(=O)CCCN1C(=O)c2cccc3cccc(c23)C1=O)Nc1ccc(Cl)cc1	4.0	1.2	3.9	30.3*	2.2	13.8
CCCCCn1nnnc1C1(C)CCCC(=O)N1Cc1ccco1 (stereo not given)	nt	nt	-5.1	nt	nt	3.2
Brc1ccc(C=Nc2ccc(Nc3ccccc3)cc2)s1	nt	3.2	nt	-1.4	24.3*	nt
O=C(CSC1=NCCS1)Nc1ccccc1F	-5.8	3.0	22.3*	4.4	1.3	1.4
COc1cc(/C=C2\SC(c3ccc(C)cc3)=NC2=O)cc(OC)c1O	-0.7	5.2	16.9	7.5	4.0	-8.2
CC(C)N1CCCCC(NC(=O)c2cccc(C(F)(F)F)c2)C1=O (stereo not given)	nt	nt	-0.5	nt	nt	1.0
COC(=O)[C@]12C[C@H](CC(=O)NCc3ccc(OC)c(OC)c3)C(=O)N(Cc3ccco3)C1=C[C@H](C(C)(C)C)O[C@@H]2C	nt	nt	1.7	nt	nt	3.4
C=CCNC(=O)C1CC(=O)N(c2ccc(OCC(=O)Nc3ccccc3)cc2)C1 (stereo not given)	4.3	0.7	1.0	-2.6	2.2	18.4*
COc1cccc(Oc2ccc(S(=O)(=O)N3CCCC3)cc2[N+](=O)[O-])c1	-4.9	2.4	-0.6	26.1*	-0.6	5.7
Cc1ccc2c(c1)N(CCCC(=O)N(C)Cc1ccccc1Cl)C(=O)CO2	nt	nt	-2.2	nt	nt	-1.3
NS(=O)(=O)c1ccc(CNC(=S)Nc2ccc(F)c(Cl)c2)cc1	-6.9	-0.1	2.9	2.5	-2.4	-0.7
C=CCN(C)CC#CCCCCl	nt	nt	-1.8	nt	nt	3.2
COc1ccc(CNCC#Cc2ccc(C)cc2)c(OC)c1	nt	nt	-3.8	nt	nt	-5.0
O=C(CCCN1C(=O)/C(=C/c2ccccc2Cl)SC1=S)NCCCN1CCOCC1	-40.0	0.6	24.2*	-12.3	-57.7	-3.5
COc1cc2c(cc1NC(=O)c1cccnc1)oc1ccccc12	0.3	13.6	-0.1	28.4*	-0.6	-23.3
Cc1cc2c(s1)c1cnn(Cc3cc(F)c(F)cc3F)c(=O)c1n2C	nt	nt	-2.4	nt	nt	-3.6
O=c1ccc2ccc(Oc3ccc([N+](=O)[O-])cc3[N+](=O)[O-])cc2o1	nt	2.4	nt	42.1*	4.5	nt
O=C(CN1CCN(S(=O)(=O)c2ccc(Br)cc2)CC1)N/N=C/c1cc([N+](=O)[O-])ccc1Cl	4.9	1.8	-0.5	26.5*	3.3	-9.7
O=C1NC(=O)C(c2ccc(Cl)cc2Cl)N1 (stereo not given)	-3.5	nt	-6.1	nt	nt	1.2
O=C(NCCN1CCOCC1)c1ccncc1	2.2	3.9	1.3	-1.5	-3.1	-6.0
O=C(CCC(=O)N1CCOc2ccccc21)N1CCOCC1	2.1	3.4	-0.9	-0.2	-2.3	-3.2
O=[N+]([O-])c1ccccc1C1Nc2cccc3cccc(c23)N1	8.0	8.1	28.5*	6.5	-8.5	5.7
CCN(C(=O)COc1cc(=O)n(CC)c2ccccc12)c1cc(Cl)ccc1OC	0.1	2.9	2.8	-0.7	-1.2	21.7*
CCOC(=O)[C@@]12CCCC3=C1N(CCC3)C(=O)[C@H]2CC(=O)NCCCN1CCCC1=O	nt	nt	2.1	nt	nt	-4.2
Cc1cc(C(=O)COC(=O)C2=COCCO2)c(C)n1-c1ccc2c(c1)OCO2	1.6	-3.9	-1.6	-1.7	-9.2	17.4*
Fc1cccc(CSc2ccc(-c3ccco3)nn2)c1	5.5	1.1	23.9*	-1.5	-2.6	4.3
O=C(NC(=S)Nc1ccccc1N1CCOCC1)c1sc2ccccc2c1Cl	6.1	-2.9	0.3	2.5	-2.2	-0.7
CC(NC(=O)CSC1=NCCS1)c1ccccc1 (stereo not given)	2.8	6.9	2.5	-3.0	-0.3	-3.2
Clc1ccc(-c2csc(NNC3=NCCCCC3)n2)cc1	5.4	4.6	17.6	5.7	2.5	6.1
